From article PMC7862700, “An all-to-all approach to the identification of sequence-specific readers for epigenetic DNA modifications on cytosine”

How the values were obtained:
Experiment in all cases: DAPPL (digital affinity profiling via proximity ligation, sequencing); 10 mM Tris-HCl pH 7.5, 50 mM NaCl, 1 mM DTT, 4% glycerol, room temperature, 30 min; GST-TFs on glutathione beads, 16-mer random dsDNA library, 0.1% formaldehyde crosslink after washing; high values mean tight binding
FLI1 = molecular target: T1, FLI1 (Homo sapiens, UniProt Q01543 1-452); settings: protein: recombinant; tags: N-terminal GST; dsDNA, one strand shown
T1 sequence: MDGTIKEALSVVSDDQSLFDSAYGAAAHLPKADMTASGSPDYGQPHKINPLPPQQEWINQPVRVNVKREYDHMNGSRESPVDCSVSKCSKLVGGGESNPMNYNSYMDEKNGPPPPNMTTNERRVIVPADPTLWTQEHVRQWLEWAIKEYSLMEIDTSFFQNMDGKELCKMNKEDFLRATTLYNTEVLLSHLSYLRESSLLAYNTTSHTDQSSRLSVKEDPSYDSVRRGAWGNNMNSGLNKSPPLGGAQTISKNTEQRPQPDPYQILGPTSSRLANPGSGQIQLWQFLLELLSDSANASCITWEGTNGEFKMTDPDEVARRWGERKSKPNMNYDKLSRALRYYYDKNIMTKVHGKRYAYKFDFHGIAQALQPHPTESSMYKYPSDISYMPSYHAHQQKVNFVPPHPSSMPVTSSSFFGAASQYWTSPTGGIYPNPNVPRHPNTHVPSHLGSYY
Outline: (§1)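 After expression in yeast as GST fusions, human transcription factors were bound to glutathione beads, DNA-barcoded and mixed with a tag-only sample. The pools were incubated with 200 nmole of a 16-mer random double-stranded DNA library in Tris/NaCl/DTT/glycerol buffer (30 min, room temperature), washed and crosslinked with 0.1% formaldehyde. Proximity ligation with BsaI/T4 ligase ran for 1 h at 37 °C, before PCR amplification and sequencing on an Illumina NextSeq500. Binding signal is a hexamer's read frequency for a factor divided by its frequency for the tag-only sample.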

ELK1 = molecular target: T2, ELK1 (Homo sapiens, UniProt P19419 1-428); settings: protein: recombinant; tags: N-terminal GST; dsDNA, one strand shown
T2 sequence: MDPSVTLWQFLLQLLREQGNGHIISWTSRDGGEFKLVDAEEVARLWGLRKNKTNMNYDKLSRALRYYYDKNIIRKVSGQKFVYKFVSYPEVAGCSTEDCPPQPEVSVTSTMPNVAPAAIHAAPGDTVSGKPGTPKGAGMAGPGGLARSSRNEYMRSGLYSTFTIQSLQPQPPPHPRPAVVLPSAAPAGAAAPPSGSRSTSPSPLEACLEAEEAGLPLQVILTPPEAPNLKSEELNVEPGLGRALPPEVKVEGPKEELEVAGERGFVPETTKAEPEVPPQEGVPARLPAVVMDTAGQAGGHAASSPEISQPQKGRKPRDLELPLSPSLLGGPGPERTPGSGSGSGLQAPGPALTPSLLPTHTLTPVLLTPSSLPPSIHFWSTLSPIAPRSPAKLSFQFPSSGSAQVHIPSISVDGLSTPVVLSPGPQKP
Outline: as §1

GABPA = molecular target: T3, GABPA (Homo sapiens, UniProt Q06546 1-454); settings: protein: recombinant; tags: N-terminal GST; dsDNA, one strand shown
T3 sequence: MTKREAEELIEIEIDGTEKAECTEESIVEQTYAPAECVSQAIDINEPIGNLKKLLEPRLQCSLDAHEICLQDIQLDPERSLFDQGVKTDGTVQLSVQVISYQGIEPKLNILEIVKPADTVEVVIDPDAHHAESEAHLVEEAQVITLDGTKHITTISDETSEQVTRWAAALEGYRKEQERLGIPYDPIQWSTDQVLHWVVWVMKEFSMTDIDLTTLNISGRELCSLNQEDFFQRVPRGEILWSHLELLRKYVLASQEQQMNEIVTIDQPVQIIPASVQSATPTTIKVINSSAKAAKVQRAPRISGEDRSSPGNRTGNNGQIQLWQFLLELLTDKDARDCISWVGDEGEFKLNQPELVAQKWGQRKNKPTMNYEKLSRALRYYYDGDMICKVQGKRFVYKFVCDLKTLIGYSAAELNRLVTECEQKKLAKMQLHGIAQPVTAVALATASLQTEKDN
Outline: as §1

ERG = molecular target: T4, ERG (Homo sapiens, UniProt P11308 1-479); settings: protein: recombinant; tags: N-terminal GST; dsDNA, one strand shown
T4 sequence: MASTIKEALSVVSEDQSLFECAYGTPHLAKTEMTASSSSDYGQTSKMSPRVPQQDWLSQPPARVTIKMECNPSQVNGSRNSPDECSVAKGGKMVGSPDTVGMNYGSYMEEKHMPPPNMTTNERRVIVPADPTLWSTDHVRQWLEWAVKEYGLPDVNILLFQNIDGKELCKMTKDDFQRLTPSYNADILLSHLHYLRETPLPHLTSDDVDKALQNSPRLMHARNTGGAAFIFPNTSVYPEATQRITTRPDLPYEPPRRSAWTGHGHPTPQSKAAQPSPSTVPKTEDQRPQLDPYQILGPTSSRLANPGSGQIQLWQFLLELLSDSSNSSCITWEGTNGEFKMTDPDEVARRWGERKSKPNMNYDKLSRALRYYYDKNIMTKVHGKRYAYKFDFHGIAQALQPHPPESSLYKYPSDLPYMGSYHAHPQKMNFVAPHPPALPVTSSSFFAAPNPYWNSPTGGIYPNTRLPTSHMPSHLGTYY
Outline: as §1

ELF1 = ELF1 (Homo sapiens, UniProt P32519 1-619); settings: protein: recombinant; tags: N-terminal GST; dsDNA, one strand shown
Outline: as §1

EHF = molecular target: T5, EHF (Homo sapiens, UniProt Q9NZC4 1-300); settings: protein: recombinant; tags: N-terminal GST; dsDNA, one strand shown
T5 sequence: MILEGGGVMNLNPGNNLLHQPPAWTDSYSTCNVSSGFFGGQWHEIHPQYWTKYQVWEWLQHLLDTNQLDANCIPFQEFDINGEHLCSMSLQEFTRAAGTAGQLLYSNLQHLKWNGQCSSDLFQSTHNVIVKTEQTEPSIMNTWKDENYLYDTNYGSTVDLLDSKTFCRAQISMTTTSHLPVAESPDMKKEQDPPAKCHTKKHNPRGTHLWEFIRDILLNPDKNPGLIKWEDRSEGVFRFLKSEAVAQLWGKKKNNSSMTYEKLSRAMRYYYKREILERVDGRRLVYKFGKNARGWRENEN
Outline: as §1

SPI1 = SPI1 (Homo sapiens, UniProt P17947 1-270); settings: protein: recombinant; tags: N-terminal GST; dsDNA, one strand shown
Outline: as §1

SPIB = SPIB (Homo sapiens, UniProt Q01892 1-262); settings: protein: recombinant; tags: N-terminal GST; dsDNA, one strand shown
Outline: as §1

ELK3 = molecular target: T6, ELK3 (Homo sapiens, UniProt P41970 1-407); settings: protein: recombinant; tags: N-terminal GST; dsDNA, one strand shown
T6 sequence: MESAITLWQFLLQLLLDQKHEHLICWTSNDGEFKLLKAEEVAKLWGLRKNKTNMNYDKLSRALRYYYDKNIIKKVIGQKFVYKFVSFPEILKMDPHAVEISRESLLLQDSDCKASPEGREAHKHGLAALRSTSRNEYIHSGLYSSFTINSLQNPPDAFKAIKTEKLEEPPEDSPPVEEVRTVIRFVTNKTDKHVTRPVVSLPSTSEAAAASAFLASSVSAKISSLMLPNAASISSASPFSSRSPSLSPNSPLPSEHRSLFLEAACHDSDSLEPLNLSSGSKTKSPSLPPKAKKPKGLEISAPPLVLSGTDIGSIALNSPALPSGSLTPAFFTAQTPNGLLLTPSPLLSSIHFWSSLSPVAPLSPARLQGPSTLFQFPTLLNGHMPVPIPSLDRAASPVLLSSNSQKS
Outline: as §1

FEV = molecular target: T7, FEV (Homo sapiens, UniProt Q99581 1-238); settings: protein: recombinant; tags: N-terminal GST; dsDNA, one strand shown
T7 sequence: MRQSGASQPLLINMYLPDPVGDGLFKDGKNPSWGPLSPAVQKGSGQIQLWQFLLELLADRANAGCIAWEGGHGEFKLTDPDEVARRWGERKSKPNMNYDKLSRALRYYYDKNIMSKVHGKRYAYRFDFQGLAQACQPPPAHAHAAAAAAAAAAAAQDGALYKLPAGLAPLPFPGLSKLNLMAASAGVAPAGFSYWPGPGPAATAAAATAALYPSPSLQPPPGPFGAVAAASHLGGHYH
Outline: as §1

ETV5 = ETV5 (Homo sapiens, UniProt P41161 1-510); settings: protein: recombinant; tags: N-terminal GST; dsDNA, one strand shown
Outline: as §1

HSF1 = HSF1 (Homo sapiens, UniProt Q00613 1-529); settings: protein: recombinant; tags: N-terminal GST; chain copies: 3; dsDNA, one strand shown
Outline: as §1

SPIC = molecular target: T8, SPIC (Homo sapiens, UniProt Q8N5J4 1-248); settings: protein: recombinant; tags: N-terminal GST; dsDNA, one strand shown
T8 sequence: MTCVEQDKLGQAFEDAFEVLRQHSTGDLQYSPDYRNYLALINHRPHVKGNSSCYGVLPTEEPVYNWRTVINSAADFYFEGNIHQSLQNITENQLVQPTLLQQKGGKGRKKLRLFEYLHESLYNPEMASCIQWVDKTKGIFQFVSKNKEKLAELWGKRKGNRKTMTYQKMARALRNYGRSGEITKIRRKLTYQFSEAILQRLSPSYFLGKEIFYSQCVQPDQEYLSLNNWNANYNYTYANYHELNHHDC
Outline: as §1

ELF4 = ELF4 (Homo sapiens, UniProt Q99607 1-663); settings: protein: recombinant; tags: N-terminal GST; dsDNA, one strand shown
Outline: as §1

ELK4 = molecular target: T9, ELK4 (Homo sapiens, UniProt P28324-2 1-405); settings: protein: recombinant; tags: N-terminal GST; dsDNA, one strand shown
T9 sequence: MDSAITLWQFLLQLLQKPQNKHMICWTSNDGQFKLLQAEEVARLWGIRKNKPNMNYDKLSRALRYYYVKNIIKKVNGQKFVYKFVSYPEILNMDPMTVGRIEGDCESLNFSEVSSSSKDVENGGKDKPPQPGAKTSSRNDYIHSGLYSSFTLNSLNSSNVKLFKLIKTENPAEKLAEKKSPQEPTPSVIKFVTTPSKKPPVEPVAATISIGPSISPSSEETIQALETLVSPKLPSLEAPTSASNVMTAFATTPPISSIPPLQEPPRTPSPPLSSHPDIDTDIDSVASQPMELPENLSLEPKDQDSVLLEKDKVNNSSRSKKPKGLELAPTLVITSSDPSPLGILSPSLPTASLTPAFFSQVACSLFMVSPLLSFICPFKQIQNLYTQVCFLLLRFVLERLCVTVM
Outline: as §1

ELF3 = molecular target: T10, ELF3 (Homo sapiens, UniProt P78545 1-371); settings: protein: recombinant; tags: N-terminal GST; dsDNA, one strand shown
T10 sequence: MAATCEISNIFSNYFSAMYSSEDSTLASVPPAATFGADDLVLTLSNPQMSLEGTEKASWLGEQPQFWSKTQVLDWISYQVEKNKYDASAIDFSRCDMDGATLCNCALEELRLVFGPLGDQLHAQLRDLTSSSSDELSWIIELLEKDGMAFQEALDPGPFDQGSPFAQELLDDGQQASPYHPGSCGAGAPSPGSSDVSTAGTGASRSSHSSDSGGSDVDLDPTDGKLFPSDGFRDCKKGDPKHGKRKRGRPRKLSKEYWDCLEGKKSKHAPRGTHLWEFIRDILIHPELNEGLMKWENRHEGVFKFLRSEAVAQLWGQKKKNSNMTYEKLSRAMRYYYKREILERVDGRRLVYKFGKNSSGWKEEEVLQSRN
Outline: as §1

ETV1 = ETV1 (Homo sapiens, UniProt P50549 1-477); settings: protein: recombinant; tags: N-terminal GST; dsDNA, one strand shown
Outline: as §1

ELF1, sequence (P32519 whole entry): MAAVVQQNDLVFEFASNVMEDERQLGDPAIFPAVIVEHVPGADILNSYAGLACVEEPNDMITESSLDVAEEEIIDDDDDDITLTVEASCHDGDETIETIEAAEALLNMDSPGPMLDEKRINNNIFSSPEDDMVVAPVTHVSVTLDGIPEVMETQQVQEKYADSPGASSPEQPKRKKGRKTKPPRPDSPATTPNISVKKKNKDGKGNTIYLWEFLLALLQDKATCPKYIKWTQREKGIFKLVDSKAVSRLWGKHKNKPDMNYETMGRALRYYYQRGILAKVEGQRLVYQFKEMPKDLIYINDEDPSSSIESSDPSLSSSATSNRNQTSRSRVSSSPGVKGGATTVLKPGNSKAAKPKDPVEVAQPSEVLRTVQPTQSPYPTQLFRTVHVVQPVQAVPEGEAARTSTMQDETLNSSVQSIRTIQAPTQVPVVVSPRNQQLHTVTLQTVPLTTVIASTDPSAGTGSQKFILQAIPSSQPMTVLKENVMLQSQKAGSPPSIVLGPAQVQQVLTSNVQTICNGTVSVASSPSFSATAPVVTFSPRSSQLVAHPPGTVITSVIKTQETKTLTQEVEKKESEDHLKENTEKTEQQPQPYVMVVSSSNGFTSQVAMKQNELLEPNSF
ELF4, sequence (Q99607 whole entry): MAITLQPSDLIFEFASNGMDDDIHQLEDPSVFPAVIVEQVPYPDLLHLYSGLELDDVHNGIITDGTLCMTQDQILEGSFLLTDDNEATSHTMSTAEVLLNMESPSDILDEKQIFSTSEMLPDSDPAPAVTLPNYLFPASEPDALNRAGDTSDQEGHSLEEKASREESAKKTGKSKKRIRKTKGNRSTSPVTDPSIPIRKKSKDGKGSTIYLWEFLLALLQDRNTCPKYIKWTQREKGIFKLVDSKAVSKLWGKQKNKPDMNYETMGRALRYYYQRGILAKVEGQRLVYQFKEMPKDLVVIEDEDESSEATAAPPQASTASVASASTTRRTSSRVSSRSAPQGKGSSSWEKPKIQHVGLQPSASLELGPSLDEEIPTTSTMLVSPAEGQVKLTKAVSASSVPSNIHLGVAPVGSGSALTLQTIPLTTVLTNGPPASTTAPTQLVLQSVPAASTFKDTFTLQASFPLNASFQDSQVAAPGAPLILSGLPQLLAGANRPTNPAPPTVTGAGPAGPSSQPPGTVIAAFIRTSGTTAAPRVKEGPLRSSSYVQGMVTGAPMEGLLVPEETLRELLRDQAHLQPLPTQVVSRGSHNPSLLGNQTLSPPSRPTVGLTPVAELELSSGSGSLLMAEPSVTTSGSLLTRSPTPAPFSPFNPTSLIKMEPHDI
ETV5, sequence (P41161 whole entry): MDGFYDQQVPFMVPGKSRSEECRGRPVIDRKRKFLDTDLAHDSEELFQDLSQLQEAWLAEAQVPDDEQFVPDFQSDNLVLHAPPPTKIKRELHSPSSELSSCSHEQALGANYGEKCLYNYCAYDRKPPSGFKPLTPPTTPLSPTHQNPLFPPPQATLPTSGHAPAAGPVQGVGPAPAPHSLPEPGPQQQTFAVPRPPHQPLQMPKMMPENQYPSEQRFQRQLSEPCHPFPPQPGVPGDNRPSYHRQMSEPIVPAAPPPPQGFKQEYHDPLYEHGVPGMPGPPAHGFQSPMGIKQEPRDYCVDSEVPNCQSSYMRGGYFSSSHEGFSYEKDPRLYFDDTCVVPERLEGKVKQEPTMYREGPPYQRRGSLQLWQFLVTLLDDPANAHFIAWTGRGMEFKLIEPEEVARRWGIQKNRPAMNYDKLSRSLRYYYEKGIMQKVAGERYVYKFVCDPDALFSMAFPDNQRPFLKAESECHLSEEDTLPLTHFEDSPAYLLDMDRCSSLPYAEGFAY
ETV1, sequence (P50549 whole entry): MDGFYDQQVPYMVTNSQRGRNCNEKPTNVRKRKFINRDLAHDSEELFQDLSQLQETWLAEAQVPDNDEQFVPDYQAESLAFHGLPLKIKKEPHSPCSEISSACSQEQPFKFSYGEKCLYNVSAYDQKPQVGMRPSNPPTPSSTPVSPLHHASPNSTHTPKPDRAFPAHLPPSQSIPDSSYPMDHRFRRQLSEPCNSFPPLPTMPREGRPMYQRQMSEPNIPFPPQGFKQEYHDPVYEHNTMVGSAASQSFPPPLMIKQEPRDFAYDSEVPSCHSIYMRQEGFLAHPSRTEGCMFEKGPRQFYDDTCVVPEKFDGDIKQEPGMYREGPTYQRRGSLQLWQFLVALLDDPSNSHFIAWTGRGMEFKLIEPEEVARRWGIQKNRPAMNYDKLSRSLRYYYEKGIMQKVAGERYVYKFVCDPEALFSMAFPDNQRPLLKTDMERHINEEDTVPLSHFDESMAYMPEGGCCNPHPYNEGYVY
SPIB, sequence (Q01892 whole entry): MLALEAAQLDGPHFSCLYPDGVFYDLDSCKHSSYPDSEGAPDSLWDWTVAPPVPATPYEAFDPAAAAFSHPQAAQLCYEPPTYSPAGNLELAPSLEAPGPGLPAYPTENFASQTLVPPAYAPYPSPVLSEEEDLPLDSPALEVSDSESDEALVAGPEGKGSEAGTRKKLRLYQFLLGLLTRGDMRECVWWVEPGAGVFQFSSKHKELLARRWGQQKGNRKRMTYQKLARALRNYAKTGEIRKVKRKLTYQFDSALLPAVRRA
HSF1, sequence (Q00613 whole entry): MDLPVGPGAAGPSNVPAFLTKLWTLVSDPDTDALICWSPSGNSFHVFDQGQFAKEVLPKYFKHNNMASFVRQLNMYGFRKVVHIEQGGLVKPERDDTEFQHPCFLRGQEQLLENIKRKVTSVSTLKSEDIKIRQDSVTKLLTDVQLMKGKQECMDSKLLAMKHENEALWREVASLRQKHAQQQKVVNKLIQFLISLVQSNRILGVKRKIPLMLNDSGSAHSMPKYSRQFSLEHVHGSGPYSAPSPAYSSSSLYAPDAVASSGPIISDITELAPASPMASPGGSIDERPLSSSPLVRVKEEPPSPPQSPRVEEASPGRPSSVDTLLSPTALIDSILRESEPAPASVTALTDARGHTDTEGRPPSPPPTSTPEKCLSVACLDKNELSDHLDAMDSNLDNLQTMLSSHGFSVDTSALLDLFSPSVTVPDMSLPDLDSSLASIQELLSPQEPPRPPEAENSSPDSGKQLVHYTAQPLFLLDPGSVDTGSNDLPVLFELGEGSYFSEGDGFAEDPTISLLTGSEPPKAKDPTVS

## CCTCGT
FLI1
  binding signal: 1.16 fold enrichment (6-mer frequency, TF over GST control)
ELK1
  binding signal: 1.1 fold enrichment (6-mer frequency, TF over GST control)
GABPA
  binding signal: 1.39 fold enrichment (6-mer frequency, TF over GST control)
ERG
  binding signal: 1.24 fold enrichment (6-mer frequency, TF over GST control)
ELF1
  binding signal: 1.3 fold enrichment (6-mer frequency, TF over GST control)
EHF
  binding signal: 1.18 fold enrichment (6-mer frequency, TF over GST control)
SPI1
  binding signal: 1.31 fold enrichment (6-mer frequency, TF over GST control)
SPIB
  binding signal: 1.13 fold enrichment (6-mer frequency, TF over GST control)
ELK3
  binding signal: 1.37 fold enrichment (6-mer frequency, TF over GST control)
FEV
  binding signal: 1.18 fold enrichment (6-mer frequency, TF over GST control)
ETV5
  binding signal: 1.19 fold enrichment (6-mer frequency, TF over GST control)
HSF1
  binding signal: 1.08 fold enrichment (6-mer frequency, TF over GST control)
SPIC
  binding signal: 1.25 fold enrichment (6-mer frequency, TF over GST control)
ELF4
  binding signal: 1.25 fold enrichment (6-mer frequency, TF over GST control)
ELK4
  binding signal: 1.29 fold enrichment (6-mer frequency, TF over GST control)
ELF3
  binding signal: 1.24 fold enrichment (6-mer frequency, TF over GST control)
ETV1
  binding signal: 1.39 fold enrichment (6-mer frequency, TF over GST control)
